# Compound activity: PubChem BioAssay, National Center for Advancing Translational Sciences (NCATS)
# Only a selection was taken, and hits are over-represented in it overall.
# KDM5B inhibitor – blocks human KDM5B histone demethylase activity; Q9UGL1; actives 2.6% (n = 220,000); Potency, µM (series often up to 57.7 µM), actives largely listed as inhibitors; KDM5B demethylase, FDH-coupled NADH fluorescence (FDH is formaldehyde dehydrogenase); active = well fitted inhibition curve with a large enough effect; also: 0% is about no effect; nearly all actives have a fitted effect of over 70% in size
#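 Coupled FDH/NAD⁺ fluorescence readout. KDM5BΔAP 200 nM final; compound titration, 10 min RT preincubation; substrate mix 12.5 µM H3K4me3, 25 µM 2-OG, 50 µM Fe(II), 100 µM ascorbate, 0.25 mM NAD⁺, 0.25 U/mL FDH; ΔRFU over 30 min.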
# Numbers without * were called inactive; i = inactive. Potency is read from the fitted curve at half-maximal effect.
SMILES,KDM5B inhibitor
Cc1ccc2oc(C(=O)Nc3cccc4cccnc34)c(C)c2c1,i
CC(=O)NC1(C)CCN(Cc2cnc(-c3ccccc3)s2)CC1,i
COc1cccc(C2C(C#N)=C(N)Oc3nc[nH]c(=O)c32)c1 (centres undefined),i
CC(c1ccccc1)N(C)C(=O)COC(=O)c1c[nH]c2ccccc12 (centres undefined),i
O=C1Nc2ccccc2CC12CCN2Cc1ccc(C(F)(F)F)cc1 (centres undefined),i
COc1ccc(-c2cc3nc4c(c(=O)n3[nH]2)CN(C(=O)c2cc(CN3CCOCC3)on2)CC4)cc1,8.9µM*
CSc1nc2n(n1)C(c1ccccc1Cl)C1=C(CCCC1=O)N2 (centres undefined),i
O=C(c1ccc(Br)cc1)N(C1CCCCC1)C1CCCCC1,i
CCN(CCCNC(=O)C1CCCCC(=O)N1C)c1ccccc1 (centres undefined),i
Cc1cc(-c2cnc(Nc3ccc(F)cc3)c3c2CCO3)ccn1,13µM*
O=C(Nc1ccc(N2CCOCC2)cc1)[C@H]1CN(Cc2ccccc2)C[C@H]1C(=O)O,i
CC1Sc2ccc(C(=O)OCC(=O)NCc3ccccc3)cc2NC1=O (centres undefined),i
CN(C)c1nc2c(c(=O)[nH]1)CCN(Cc1cc(F)c(F)c(F)c1)CC2,i
CCCC(=O)NNC(=S)NC1CC1,i
NC(=O)c1cccc(C(=O)Nc2cccc3cccnc23)c1,i
CN1CC(=O)N(C2CCCNCC2)Cc2c(NCC(C)(C)C)ncnc21 (centres undefined),i
CC(O)CN(c1ccccc1)S(=O)(=O)c1cc(C(=O)O)cc2c1CCC2 (centres undefined),i
O=C1CC2(CCN(C(=O)c3ccc4c(c3)OCO4)CC2)Oc2cc(Cl)ccc21,i
COc1ccccc1CC(=O)N1CCCc2ncc(C(=O)NCc3cccc(F)c3)cc21,i
CCCc1noc(-c2ccn3c(CNC(=O)Cc4ccccc4Cl)nnc3c2)n1,14µM*
C=CCNC(=O)NC(=O)CN(C)Cc1ccc(OC)c(OC(F)F)c1,i
CCNC(=O)C(C)NC(=O)C1CCC(C(C)(C)C)CC1 (centres undefined),i
c1ccc(CN2CCn3c(nnc3-c3cccnc3)C2)cc1,i
CN(C)C[C@@H]1CN(c2ccncn2)C[C@H]1NS(=O)(=O)Cc1cccc(F)c1,i
CC(=O)N1CCC(N2CC[C@H](CO)[C@H](N(C)C)C2)CC1,i
SMILES,KDM5B inhibitor
C=CCOC(=O)C1=C(C)N=C2SC=C(CC(=O)N3CCCC3)N2C1c1cccc(OC)c1OC (centres undefined),28µM*
Cc1nc(C2CC(NC(=O)Cn3cc(Cl)c(C)n3)C2)cc(=O)[nH]1 (centres undefined),i
Cc1cc(C)c(CNC(=O)c2nc(-c3ccc(F)cc3)cc3c2ccn3C(C)C)c(=O)[nH]1,i
Cc1ccc(S(=O)(=O)NC[C@H]2O[C@@H](CO)[C@@H](O)[C@H]2N2CCCC2)cc1,i
CC1(C)CC(=O)c2cc3c(N)c(C#N)sc3nc2C1,i
CCCCNC(=O)c1cc(NC(=O)CC)cc2nc(C)ccc12,25µM*
CCOc1cccc(/C=C2\N=C(SC)SC2=O)c1,i
Cc1cc(OCCN(C)C)c(C)c2c1CC[C@@H]([C@H](C)C(=O)NCc1cccs1)C2,i
Cc1nnc(C(=O)Nc2cccc(C(=O)NCc3ccc4c(c3)OCO4)c2)s1,i
C=CCNC(=O)N[C@H]1CO[C@H]2[C@@H]1OC[C@@H]2Nc1nccc(C(C)(C)C)n1,i
COc1ccc(C(=O)/C=C/c2ccc(C)cc2)c(OC)c1,i
COc1ccc(-c2ocnc2C(=O)Nc2ccc(C)cc2)cc1,i
Cc1ccc(OC(=O)C(C)Oc2ccc(Cl)cc2Cl)c(C)c1 (centres undefined),i
Cn1cc(CN2CCOC[C@H](Oc3ccccc3)C2)cn1,i
Cc1cc(C)cc(C(=O)NCC(=O)O)c1,i
CCC(NC(=O)C1CC1)c1ccc(C)cc1 (centres undefined),i
Cn1c(C(=O)N2CCN(c3ccccn3)CC2)nc2nc(-c3ccccc3)c(Cl)cc21,35µM*
O=C(O)c1cccc(-c2cccc(F)c2)c1,i
COc1ccc(NC(=O)CSc2nc3[nH]ncc3c(=O)n2-c2ccccc2)cc1,i
CC1(COCC2CC2)COc2ccc(C(=O)N3CCOCC3c3cccc(F)c3)cc2N1 (centres undefined),35µM*
O=C(c1nc(-c2ccccc2)c2ccccn12)N1CCCC1,40µM*
Cc1ccc(-c2nc(C(=O)NCc3ccccc3C)no2)cc1,i
CC(CCc1ccccc1)NC(=O)c1cc(=O)c2ccccc2o1 (centres undefined),i
COc1ccc(CC(=O)Nc2ccc3c(c2)NC(=O)C(C)O3)cc1 (centres undefined),i
COCCN(C)C[C@@H]1CN(C(=O)c2ccc(-c3ccco3)cc2)C[C@@H]1CO,32µM*
COc1ccc2[nH]c(=O)c(CN(C(=O)c3ccccc3Cl)c3ccccc3)cc2c1,i
O=c1ncn(Cc2ccccc2)c2ccc(-c3ccsc3)nc12,35µM*
COP(=O)(OC)c1nc(-c2ccc(C)cc2)oc1NCc1ccco1,i
O=C(CSc1nnnn1C1CC1)c1ccc(-c2ccccc2)cc1,i
OC(CNCc1c(OCc2ccccc2)ccc2ccccc12)c1ccccc1 (centres undefined),i
